Experiment [1] concerns the target Paired box protein Pax-6 (Homo sapiens) (UniProt P26367). Kind of experiment: ATG_Pax6_CIS: Attagene CIS-FACTORIAL HepG2 Assay for human Paired Box 6 (PAX6) (AID 2282956). Particulars: HepG2 CIS-FACTORIAL PAX6 reporter transcription, RNA readout; actives raise or lower the signal. The method, boiled down: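 Transient MRTU transfection of HepG2 → compound exposure 24 h → TriZol RNA, oligo(dT) RT → PCR, 6-FAM primer extension, HpaI cut → capillary electrophoresis; activity fitted both directions against DMSO.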

A short description of experiment [2]: ATG_PXRE_CIS: Attagene CIS-FACTORIAL HepG2 Assay for human Pregnane X Receptor Element (PXRE) (AID 2282957). Particulars: HepG2 Attagene CIS-FACTORIAL PXRE reporter, mRNA; actives raise or lower the signal. The method in brief: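 Transiently transfected HepG2 cells were dosed and incubated for 24 h. RNA was then isolated, DNase-treated, reverse-transcribed and reporter sequences amplified. Labeled, HpaI-digested fragments were quantified by capillary electrophoresis against DMSO.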

The nature of experiment [3]: ATG_PPRE_CIS: Attagene CIS-FACTORIAL HepG2 Assay for human Peroxisome Proliferator-activated Response Element (PPRE) (AID 2282958). The note with it: HepG2 PPRE cis-element reporter, Attagene transcription factor profiling; actives raise or lower the signal. The method, boiled down:
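HepG2 cells are transiently transfected with multiplexed cis-promoter reporter units to report endogenous PPAR activity. After 24 h dosing, reporter mRNA is read by RT-PCR and capillary electrophoresis. Fitting is bidirectional against DMSO.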

A short description of experiment [4]: ATG_RORE_CIS: Attagene CIS-FACTORIAL HepG2 Assay for human RAR-related Orphan Receptor Element (RORE) (AID 2282959). The note with it: HepG2 Attagene cis-factorial RORE reporter, mRNA; actives raise or lower the signal. The method, boiled down:
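HepG2 cells carrying transiently transfected cis-regulated reporter units; RORE-driven reporter mRNA quantified 24 h post-dosing by RT-PCR, 6-FAM primer extension, HpaI digestion and capillary electrophoresis. Bidirectional fit versus DMSO.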

Experiment [5] in a line: ATG_Sox_CIS: Attagene CIS-FACTORIAL HepG2 Assay for human SRY-box transcription factor (SOX) (AID 2282960). The note with it: HepG2 Attagene cis-factorial SOX reporter, mRNA; actives raise or lower the signal. The method in brief:
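HepG2 cells transiently transfected with multiple cis-regulated reporter units, then dosed for 24 h. Reporter mRNA quantified by RT-PCR, fluorescent labelling, HpaI digestion and capillary electrophoresis; bidirectional fit versus DMSO.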

In experiment [6] the target is Transcription factor Sp1 (Homo sapiens) (UniProt P08047). Kind of experiment: ATG_Sp1_CIS: Attagene CIS-FACTORIAL HepG2 Assay for human Specificity Protein 1 (Sp1) (AID 2282961). Particulars: HepG2 Sp1 cis-reporter transcription, actives raise or lower the signal. The method in brief: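 HepG2 cells transiently transfected with multiplexed cis-regulated reporter constructs, chemical exposure 24 h. Reporter mRNA quantified by RT-PCR with capillary electrophoresis; bidirectional fit relative to DMSO.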
Chain of Transcription factor Sp1 (Homo sapiens) (P08047 whole entry, looked up): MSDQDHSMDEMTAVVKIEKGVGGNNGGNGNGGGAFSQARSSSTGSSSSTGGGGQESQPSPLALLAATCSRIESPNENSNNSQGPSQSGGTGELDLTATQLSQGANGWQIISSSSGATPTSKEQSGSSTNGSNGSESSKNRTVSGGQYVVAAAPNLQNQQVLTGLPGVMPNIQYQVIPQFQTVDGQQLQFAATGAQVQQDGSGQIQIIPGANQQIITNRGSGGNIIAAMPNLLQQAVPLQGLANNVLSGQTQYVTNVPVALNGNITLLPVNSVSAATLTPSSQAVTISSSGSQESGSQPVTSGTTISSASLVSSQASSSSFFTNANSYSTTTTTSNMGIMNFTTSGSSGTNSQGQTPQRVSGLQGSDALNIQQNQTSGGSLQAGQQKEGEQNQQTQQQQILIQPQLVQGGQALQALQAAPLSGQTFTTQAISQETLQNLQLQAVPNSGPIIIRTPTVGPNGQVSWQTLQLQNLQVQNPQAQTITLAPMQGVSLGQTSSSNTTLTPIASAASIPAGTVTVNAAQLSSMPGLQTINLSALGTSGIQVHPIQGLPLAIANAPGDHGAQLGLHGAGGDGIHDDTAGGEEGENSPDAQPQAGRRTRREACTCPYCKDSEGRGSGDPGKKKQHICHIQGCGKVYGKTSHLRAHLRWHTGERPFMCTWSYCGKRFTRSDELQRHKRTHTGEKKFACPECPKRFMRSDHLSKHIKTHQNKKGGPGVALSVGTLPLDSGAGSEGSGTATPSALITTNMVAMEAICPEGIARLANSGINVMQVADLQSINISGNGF

The nature of experiment [7]: ATG_SREBP_CIS: Attagene CIS-FACTORIAL HepG2 Assay for human Sterol Regulatory Element Binding (SREBP) (AID 2282962). The note with it: HepG2 Attagene cis-factorial SREBP reporter, mRNA; actives raise or lower the signal. The method, boiled down:
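Transfected HepG2 (cis-regulated reporter library, endogenous TFs) → compound 24 h → total RNA → oligo(dT) RT → reporter-specific PCR → FAM primer extension, HpaI cut → CE fluorescence. Fit bidirectional vs DMSO.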

The target of experiment [8] is Signal transducer and activator of transcription 3 (Homo sapiens) (UniProt P40763). Kind of experiment: ATG_STAT3_CIS: Attagene CIS-FACTORIAL HepG2 Assay for human Signal Transducer and Activator of Transcription 3 (STAT3) (AID 2282963). Particulars: HepG2, Attagene cis-factorial STAT3 reporter transcription; actives raise or lower the signal. The method, boiled down: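 Transcript-level reporter assay. HepG2 transient MRTU transfection, 24 h exposure, fluorescence detection after RT-PCR and CE; DMSO baseline.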
Chain of Signal transducer and activator of transcription 3 (Homo sapiens) (P40763 whole entry, looked up): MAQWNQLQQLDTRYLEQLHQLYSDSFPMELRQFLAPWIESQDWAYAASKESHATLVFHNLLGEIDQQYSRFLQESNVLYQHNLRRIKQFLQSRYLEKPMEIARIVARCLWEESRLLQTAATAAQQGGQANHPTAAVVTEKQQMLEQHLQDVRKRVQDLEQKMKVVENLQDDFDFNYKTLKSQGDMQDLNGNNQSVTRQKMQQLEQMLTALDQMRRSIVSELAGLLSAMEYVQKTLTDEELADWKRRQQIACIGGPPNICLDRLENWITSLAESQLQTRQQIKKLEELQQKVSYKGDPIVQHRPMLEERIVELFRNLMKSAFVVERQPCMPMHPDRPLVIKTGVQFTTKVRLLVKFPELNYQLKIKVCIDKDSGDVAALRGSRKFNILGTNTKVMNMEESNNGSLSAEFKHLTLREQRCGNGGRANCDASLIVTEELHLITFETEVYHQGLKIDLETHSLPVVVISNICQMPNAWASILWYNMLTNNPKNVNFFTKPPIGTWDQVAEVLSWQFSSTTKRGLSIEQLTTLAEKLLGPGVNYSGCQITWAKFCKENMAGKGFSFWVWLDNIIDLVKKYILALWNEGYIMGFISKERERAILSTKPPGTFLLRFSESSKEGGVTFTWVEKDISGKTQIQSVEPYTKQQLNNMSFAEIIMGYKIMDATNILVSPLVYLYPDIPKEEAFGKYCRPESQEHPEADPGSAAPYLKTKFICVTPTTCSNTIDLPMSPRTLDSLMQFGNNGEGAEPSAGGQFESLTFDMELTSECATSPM

Experiment [9] is described as follows: ATG_TA_CIS: Attagene CIS-FACTORIAL HepG2 Assay for human TA Basal Promoter (AID 2282964). The note with it: HepG2 Attagene CIS-factorial TA basal promoter reporter; actives raise or lower the signal. The method in brief:
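Transient MRTU transfection of HepG2 preceded 24 h compound exposure. Reporter mRNA levels were then read by RT-PCR with capillary electrophoresis, and this background-control endpoint was fitted bidirectionally to DMSO.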

Experiment [10] can be described thus: ATG_TCF_b_cat_CIS: Attagene CIS-FACTORIAL HepG2 Assay for human T-Cell-Factor with beta-catenin (TCF/b-cat) (AID 2282965). Particulars: HepG2 TCF/beta-catenin cis-reporter transcription, actives raise or lower the signal. The method in brief:
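Using capillary electrophoresis as the read-out, labelled reporter cDNA fragments from transiently transfected HepG2 were sized and quantified. Exposure lasted 24 hours; activity in either direction was referenced to DMSO.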

A short description of experiment [11]: ATG_TAL_CIS: Attagene CIS-FACTORIAL HepG2 Assay for human TAL Basal Promoter (AID 2282966).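 Note: background control endpoint measuring basal TAL promoter reporter mRNA not a specific factor.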 Particulars: HepG2 Attagene cis-factorial TAL promoter reporter; actives raise or lower the signal. The method in brief:
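Readout: reporter mRNA, fluorescence by CE. System: HepG2, transient multi-reporter transfection, endogenous TF activity. Exposure: 24 h. Analysis: bidirectional, DMSO-normalized; background control.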

A short description of experiment [12]: ATG_TGFb_CIS: Attagene CIS-FACTORIAL HepG2 Assay for human Transforming Growth Factor (TGF) (AID 2282967). The note with it: HepG2 Attagene CIS TGFb reporter, mRNA transcription; actives raise or lower the signal. The method in brief: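 After a 24-hour incubation with compound, transfected HepG2 cells were lysed for RNA; reporter cDNA was amplified, fluorescently end-labeled and separated by CE. DMSO served as baseline for bidirectional fits.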

Experiment [13] is described as follows: ATG_VDRE_CIS: Attagene CIS-FACTORIAL HepG2 Assay for human Vitamin D Receptor Element (VDRE) (AID 2282968). Particulars: HepG2 VDRE cis-reporter transcription, actives raise or lower the signal. The method in brief:
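RT-PCR/CE readout of reporter mRNA; HepG2, transient transfection, 24 h dosing; DMSO baseline; bidirectional analysis.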

Experiment [14] deals with Nuclear receptor subfamily 1 group I member 3 (Homo sapiens) (UniProt Q14994). Kind of experiment: ATG_CAR_TRANS: Attagene TRANS-FACTORIAL HepG2 Assay for human Constitutive Androstane Receptor (CAR) (AID 2282969; active = hit-call score of the fitted dose curve at least 0.9, where 1 is the maximum;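 note: activators raise reporter mRNA above DMSO so AC50 marks induction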). The note with it: HepG2 Attagene TRANS-FACTORIAL CAR reporter. The method, boiled down: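 HepG2 cells transiently transfected with multiplexed GAL4-UAS reporter units expressing chimeric NR-Gal4 proteins; compound exposure 24 h. Reporter mRNA measured by RT-PCR, 6-FAM labelling, HpaI digestion and capillary electrophoresis; gain-of-signal fitted against DMSO baseline.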
Chain of Nuclear receptor subfamily 1 group I member 3 (Homo sapiens) (Q14994 whole entry, looked up, the tested form may be a part): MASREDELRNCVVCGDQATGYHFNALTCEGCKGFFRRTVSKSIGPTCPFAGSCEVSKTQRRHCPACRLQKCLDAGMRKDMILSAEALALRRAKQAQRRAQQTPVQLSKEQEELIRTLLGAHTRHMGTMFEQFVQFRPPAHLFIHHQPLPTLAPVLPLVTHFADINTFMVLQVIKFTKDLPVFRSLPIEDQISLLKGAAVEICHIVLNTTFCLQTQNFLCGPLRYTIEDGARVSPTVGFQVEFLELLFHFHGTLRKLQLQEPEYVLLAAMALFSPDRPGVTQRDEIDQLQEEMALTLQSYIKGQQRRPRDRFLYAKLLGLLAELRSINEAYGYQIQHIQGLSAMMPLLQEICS

The target of experiment [15] is Estrogen receptor (Homo sapiens) (UniProt P03372). Kind of experiment: ATG_ERa_TRANS: Attagene TRANS-FACTORIAL HepG2 Assay for human Estrogen Receptor alpha (ERa) (AID 2282970; active = hit-call score of the fitted dose curve at least 0.9, where 1 is the maximum). The note with it: HepG2 Attagene TRANS ERa GAL4 reporter, mRNA. The method, boiled down:
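Transactivation via ERa-Gal4 chimera in HepG2; 24 hour incubation; reporter mRNA detected by fluorescence RT-PCR and capillary electrophoresis.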

Experiment [16] addresses X-box-binding protein 1 (Homo sapiens) (UniProt P17861). Kind of experiment: ATG_Xbp1_CIS: Attagene CIS-FACTORIAL HepG2 Assay for human X-box Binding Protein 1 (XBP1) (AID 2282972). Particulars: HepG2 XBP1 cis-element reporter, Attagene multiplex; actives raise or lower the signal. The method, boiled down:
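HepG2, transient MRTU transfection (cis-promoter driven), 24 h compound exposure. Total RNA → oligo(dT) RT → PCR → 6-FAM labeling → HpaI cut → CE. Bidirectional fit vs DMSO.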

A short description of experiment [17]: ATG_M_19_TRANS: Attagene TRANS-FACTORIAL HepG2 Assay for M19 Transcription Factor (Internal Marker) (AID 2282974; active = hit-call score of the fitted dose curve at least 0.9, where 1 is the maximum). Particulars: HepG2 Attagene TRANS-FACTORIAL M19 internal marker reporter. The method in brief: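 HepG2 transiently transfected with GAL4-UAS multiplex reporter constructs, exposed 24 h; reporter RNA quantified by RT-PCR, 6-FAM labeling, HpaI digestion and capillary electrophoresis; internal background marker fitted upward versus DMSO.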

The target of experiment [18] is Steroid hormone receptor ERR1 (Homo sapiens) (UniProt P11474). Kind of experiment: ATG_ERRa_TRANS: Attagene TRANS-FACTORIAL HepG2 Assay for human Estrogen-Related Receptor alpha (ERRa) (AID 2282971; active = hit-call score of the fitted dose curve at least 0.9, where 1 is the maximum). Particulars: HepG2 Attagene TRANS reporter, ERRa transactivation. The method in brief:
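HepG2 cells were transiently transfected with multiple GAL4-UAS reporter units, then dosed with compound for 24 h. Total RNA was reverse-transcribed, reporter cDNA PCR-amplified and fluorescently labelled, and fragments resolved by capillary electrophoresis; induction was compared with DMSO.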

Experiment [19] concerns the target Androgen receptor (Homo sapiens) (UniProt P10275). Kind of experiment: ATG_AR_TRANS: Attagene TRANS-FACTORIAL HepG2 Assay for human Androgen Receptor (AR) (AID 2282973; active = hit-call score of the fitted dose curve at least 0.9, where 1 is the maximum). The note with it: HepG2 Attagene TRANS-FACTORIAL AR reporter transcription. The method in brief: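 Transfected HepG2, 24 h treatment, chimeric NR-Gal4 driving GAL4-UAS reporters. mRNA induction by RT-PCR/capillary electrophoresis fluorescence; DMSO as negative control and baseline.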

We go through five compounds from PubChem BioAssay (EPA / NIEHS).

Values joined by “and” are separate entries in the source; they are usually repeats but may differ in a detail not shown here. Identical values can stand only once. Inconclusive results are not listed. More than one record can exist for a structure, and the calls need not agree. Active and inactive are the calls of the source. Rule for the calls, unless noted: active = hit-call score of the fitted dose curve at least 0.9, where 1 is the maximum; inactive = score below 0.9.

Chain of Paired box protein Pax-6 (Homo sapiens) (P26367 whole entry, looked up): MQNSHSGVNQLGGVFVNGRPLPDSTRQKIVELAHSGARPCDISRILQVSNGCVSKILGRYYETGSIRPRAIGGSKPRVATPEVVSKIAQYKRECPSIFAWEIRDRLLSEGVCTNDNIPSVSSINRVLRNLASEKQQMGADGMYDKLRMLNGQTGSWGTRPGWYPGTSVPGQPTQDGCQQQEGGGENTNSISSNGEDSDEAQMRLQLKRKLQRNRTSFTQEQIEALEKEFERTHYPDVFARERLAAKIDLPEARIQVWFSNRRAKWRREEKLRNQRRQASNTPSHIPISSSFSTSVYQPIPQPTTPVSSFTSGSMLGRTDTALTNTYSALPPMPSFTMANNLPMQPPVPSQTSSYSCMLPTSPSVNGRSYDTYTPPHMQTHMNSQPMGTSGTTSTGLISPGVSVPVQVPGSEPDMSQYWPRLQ
Chain of X-box-binding protein 1 (Homo sapiens) (P17861 whole entry, looked up): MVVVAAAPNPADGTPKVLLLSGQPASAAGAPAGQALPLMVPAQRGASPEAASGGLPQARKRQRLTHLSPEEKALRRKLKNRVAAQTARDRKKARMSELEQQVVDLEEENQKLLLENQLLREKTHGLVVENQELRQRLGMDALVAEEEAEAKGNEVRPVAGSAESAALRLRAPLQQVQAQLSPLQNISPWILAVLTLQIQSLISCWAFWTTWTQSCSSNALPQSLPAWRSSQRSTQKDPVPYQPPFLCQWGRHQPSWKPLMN
Chain of Steroid hormone receptor ERR1 (Homo sapiens) (P11474 whole entry, looked up, the tested form may be a part): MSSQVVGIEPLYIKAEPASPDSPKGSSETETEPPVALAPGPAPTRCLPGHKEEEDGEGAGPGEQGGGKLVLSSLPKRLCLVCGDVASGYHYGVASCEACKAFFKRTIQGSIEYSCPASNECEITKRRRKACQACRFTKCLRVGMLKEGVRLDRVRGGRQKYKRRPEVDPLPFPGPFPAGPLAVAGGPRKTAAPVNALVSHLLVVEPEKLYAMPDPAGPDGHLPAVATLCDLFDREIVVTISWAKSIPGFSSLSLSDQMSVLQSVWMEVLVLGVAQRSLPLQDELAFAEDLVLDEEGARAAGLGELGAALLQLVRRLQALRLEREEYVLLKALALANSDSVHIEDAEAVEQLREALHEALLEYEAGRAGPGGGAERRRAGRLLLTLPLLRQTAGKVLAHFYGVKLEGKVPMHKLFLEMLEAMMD
Chain of Estrogen receptor (Homo sapiens) (P03372 whole entry, looked up, the tested form may be a part): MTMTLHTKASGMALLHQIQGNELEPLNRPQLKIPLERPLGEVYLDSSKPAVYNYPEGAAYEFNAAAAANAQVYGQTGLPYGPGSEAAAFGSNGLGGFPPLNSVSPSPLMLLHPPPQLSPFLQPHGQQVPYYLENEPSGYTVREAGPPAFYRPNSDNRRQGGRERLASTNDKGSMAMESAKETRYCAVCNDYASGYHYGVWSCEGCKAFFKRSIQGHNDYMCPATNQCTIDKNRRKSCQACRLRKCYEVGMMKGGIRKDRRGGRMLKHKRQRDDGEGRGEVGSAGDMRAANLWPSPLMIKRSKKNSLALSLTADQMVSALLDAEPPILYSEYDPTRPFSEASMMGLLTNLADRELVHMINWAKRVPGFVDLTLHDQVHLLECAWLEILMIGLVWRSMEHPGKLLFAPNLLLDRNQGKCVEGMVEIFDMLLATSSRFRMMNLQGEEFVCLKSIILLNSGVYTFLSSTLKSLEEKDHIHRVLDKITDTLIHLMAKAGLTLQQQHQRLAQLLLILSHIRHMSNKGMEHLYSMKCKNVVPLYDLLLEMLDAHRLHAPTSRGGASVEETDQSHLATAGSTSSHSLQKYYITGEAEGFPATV
Chain of Androgen receptor (Homo sapiens) (P10275 whole entry, looked up, the tested form may be a part): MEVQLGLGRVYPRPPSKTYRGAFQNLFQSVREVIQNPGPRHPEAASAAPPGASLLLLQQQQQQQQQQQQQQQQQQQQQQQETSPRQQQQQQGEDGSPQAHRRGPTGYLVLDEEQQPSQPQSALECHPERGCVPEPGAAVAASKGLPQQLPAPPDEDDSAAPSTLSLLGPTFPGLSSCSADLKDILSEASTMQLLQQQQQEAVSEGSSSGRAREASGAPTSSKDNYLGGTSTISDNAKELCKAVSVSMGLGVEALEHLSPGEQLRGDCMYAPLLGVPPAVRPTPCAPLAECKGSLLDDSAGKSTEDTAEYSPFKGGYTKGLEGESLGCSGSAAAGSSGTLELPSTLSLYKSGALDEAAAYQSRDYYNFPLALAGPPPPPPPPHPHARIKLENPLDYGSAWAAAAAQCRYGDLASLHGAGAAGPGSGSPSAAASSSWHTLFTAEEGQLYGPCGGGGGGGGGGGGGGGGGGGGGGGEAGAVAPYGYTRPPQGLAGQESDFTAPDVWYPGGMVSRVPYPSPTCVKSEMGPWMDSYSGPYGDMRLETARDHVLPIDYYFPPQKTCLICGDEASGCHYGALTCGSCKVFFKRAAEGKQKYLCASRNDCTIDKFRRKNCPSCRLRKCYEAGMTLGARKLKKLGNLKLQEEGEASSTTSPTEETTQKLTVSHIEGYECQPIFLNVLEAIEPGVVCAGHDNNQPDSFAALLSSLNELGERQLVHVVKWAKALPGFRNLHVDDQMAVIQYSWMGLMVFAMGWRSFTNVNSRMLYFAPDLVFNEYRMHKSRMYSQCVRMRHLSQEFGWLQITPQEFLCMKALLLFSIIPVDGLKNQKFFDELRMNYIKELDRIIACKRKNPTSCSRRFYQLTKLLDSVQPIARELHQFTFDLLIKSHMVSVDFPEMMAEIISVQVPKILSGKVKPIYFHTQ

With `CCC(C)c1cc([N+](=O)[O-])cc([N+](=O)[O-])c1O` (stereo not drawn), the AC50 – broadly, the concentration giving half of the maximal activity seen – in [1] is 56.2 µM (active); in experiment [3], 16.5 µM (active); in experiment [4] it was 26.4 µM (active); in [5], 10.8 µM (active); in experiment [6], 20.9 µM (active); in [7] it was 27.6 µM (active). Moreover, the values for the AC50 in experiment [13], in experiment [15] and in experiment [16] were 12.6 µM (active), 0.807 µM (active) and 10.2 µM (active), respectively. The outcome in experiment [2], in experiment [8], in experiment [9], in experiment [10], in [11] and in experiment [12] was inactive. The call in experiment [14] was inactive.

As to `CCC(C)(c1ccc(O)cc1)c1ccc(O)cc1`, the AC50 in [1] was 52.8 µM (active) and 62.6 µM (active) and 24.6 µM (active); in experiment [2] it was 1.13 µM (active) [middle of 4 runs]; in experiment [4] it was 59.1 µM (active) and 21.5 µM (active); in experiment [6] it was 24.4 µM (active); in experiment [7], 33.4 µM (active) and 41.5 µM (active) and 13.9 µM (active); in experiment [9] it was 60.7 µM (active). The AC50 in experiment [10] is 39.7 µM (active) and 49.7 µM (active) and 47.8 µM (active); in experiment [16], 54.8 µM (active) and 52.7 µM (active) and 16.7 µM (active). In addition, the compound was called inactive in experiment [1], in [4], in experiment [5], in [6], in experiment [8] and in experiment [9]. In addition, the outcome in experiment [10], in [11], in experiment [12], in [14], in experiment [16] and in experiment [17] was inactive.

As for `Clc1ccc(C(c2ccccc2Cl)C(Cl)(Cl)Cl)cc1` (stereo not drawn), the AC50 in experiment [1] is 70.5 µM (active); in experiment [2], 3.54 µM (active) [middle of 4 runs]; in experiment [6], 70.5 µM (active); in [7] it was 93.9 µM (active); in [9], 45.3 µM (active); in [13], 3.58 µM (active) and 26.9 µM (active) and 15 µM (active). Moreover, in experiment [16], the AC50 is 70.5 µM (active) and 101 µM (active) and 46.4 µM (active). The call in experiment [1], in [3], in [4], in experiment [5], in experiment [6] and in experiment [7] was inactive. Also, the compound was classed as inactive in [8], in experiment [9], in [10], in experiment [11], in experiment [12] and in experiment [13]. The call in experiment [14], in [18], in experiment [16] and in experiment [17] was inactive.

As to `c1cc2ccc3cccc4ccc(c1)c2c34`, the outcome in experiment [1], in experiment [3], in [4], in experiment [5], in experiment [6] and in experiment [7] was inactive. The result in [8], in experiment [9], in experiment [10], in [11], in experiment [12] and in experiment [13] was inactive. For the same compound, the compound was called inactive in experiment [14], in experiment [15], in experiment [18], in [16], in [19] and in experiment [17]. In experiment [2], the AC50 was 8.77 µM (active).

On to `Cc1ccccc1CO[C@@H]1C[C@@]2(C(C)C)CC[C@]1(C)O2`, for which the call in experiment [1], in experiment [4], in [5], in experiment [6], in [8] and in experiment [9] was inactive. The result in experiment [10], in experiment [11], in experiment [12], in [14] and in [16] was inactive. Further, the AC50 is 2.14 µM (active) in experiment [2], 50 µM (active) in experiment [3], 14.7 µM (active) in experiment [7] and 21.4 µM (active) in [13].
